Paper PMC6602471
Over roughly 1,300 sequences, “log fluorescence intensity” has its median near 8.9; the highest 2% begin near 13. What follows is part of a selection rich in the highest values, with near analogues and random picks from the rest.

What follows are sequences tested against T1, ELK1 (Homo sapiens, UniProt P19419 1-428) (assay: custom PBM; custom protein-binding microarray; buffer, salt, pH and temperature not stated; high values mean tight binding). Details: dsDNA, one strand shown.
T1 sequence: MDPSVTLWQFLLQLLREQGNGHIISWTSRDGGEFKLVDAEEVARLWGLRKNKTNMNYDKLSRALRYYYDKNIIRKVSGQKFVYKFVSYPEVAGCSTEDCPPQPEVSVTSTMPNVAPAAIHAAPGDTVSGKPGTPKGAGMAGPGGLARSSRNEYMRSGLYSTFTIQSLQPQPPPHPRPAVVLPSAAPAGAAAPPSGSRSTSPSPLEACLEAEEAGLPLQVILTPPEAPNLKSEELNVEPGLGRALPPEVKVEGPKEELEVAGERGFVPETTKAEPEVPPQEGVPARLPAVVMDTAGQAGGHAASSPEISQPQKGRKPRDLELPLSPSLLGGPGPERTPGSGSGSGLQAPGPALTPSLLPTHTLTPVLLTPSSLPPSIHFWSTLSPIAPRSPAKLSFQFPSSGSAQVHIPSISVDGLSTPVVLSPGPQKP

Sequence	binding signal
CGGAAGTGTCGTAAACGTCGCATATCCGGTTCTTCTGTCTTGATTCGCTTGACGCTGCTG	11.6 log fluorescence intensity
CGGAAGTGTCATAAACGTCGGATATCCGGTTCTTCTGTCTTGATTCGCTTGACGCTGCTG	12.1 log fluorescence intensity
CGGAAGTGTCGTAAACGTCGGATATCCGCTTCTTCTGTCTTGATTCGCTTGACGCTGCTG	11.5 log fluorescence intensity
TACTTACTTATATATGCGAATGCACATGAATAGACCGTCTTGATTCGCTTGACGCTGCTG	9.06 log fluorescence intensity
CTGGGACTTGACCCAACTCTGCCACGTGGGCCGTTTGTCTTGATTCGCTTGACGCTGCTG	9.05 log fluorescence intensity
CGGAAGTGTCGTAAACCTCGGATATCCGGTTCTTCTGTCTTGATTCGCTTGACGCTGCTG	12.2 log fluorescence intensity
GGAAAAAGGCCCCGGGTAACACCGGAAGTGGGCTTAGTCTTGATTCGCTTGACGCTGCTG	12.6 log fluorescence intensity
GTGTATAGGATCCCATCCAACACACCTGTTAAAATGGTCTTGATTCGCTTGACGCTGCTG	8.91 log fluorescence intensity
TGTCGGGTAAGGGAATGTACATCACGTGAATGAAAAGTCTTGATTCGCTTGACGCTGCTG	8.92 log fluorescence intensity
TGGAAGTGTCGTAAACGTCGGATATCCGGTTCTTCTGTCTTGATTCGCTTGACGCTGCTG	12.5 log fluorescence intensity
GGAAAAAGGCCCAGGATAACACCGGAAGTGGGCTTAGTCTTGATTCGCTTGACGCTGCTG	11.1 log fluorescence intensity
TACTGACTTTTATATGCGAATGCACATGAATAGACCGTCTTGATTCGCTTGACGCTGCTG	8.97 log fluorescence intensity
TACTGATTTATATATGCGAATGCACATGAATAGACCGTCTTGATTCGCTTGACGCTGCTG	8.91 log fluorescence intensity
TAAAGGGACGACGGTTGTGGTAGTTCCGGGTATTAAGTCTTGATTCGCTTGACGCTGCTG	11.3 log fluorescence intensity
CGAAAGTGTCGTAAACGTCGGATATCCGGTTCTTCTGTCTTGATTCGCTTGACGCTGCTG	12.5 log fluorescence intensity
TCCAGCTACCAGCTCCACCCACTTCAGGCCTTGTAGGTCTTGATTCGCTTGACGCTGCTG	8.99 log fluorescence intensity
TAAAGGGAAGACGGTGGTGGTAGTTCCGGGTATTAAGTCTTGATTCGCTTGACGCTGCTG	11.1 log fluorescence intensity
GTGTATAGGATCCCATCCCACACACGTGTTAAAATGGTCTTGATTCGCTTGACGCTGCTG	9.07 log fluorescence intensity
GTGTATAGGATCCCATCCAACACACGTGTTCAAATGGTCTTGATTCGCTTGACGCTGCTG	8.97 log fluorescence intensity
CACAATATTTACAGTAATGTAGCACGCGTAACTCCTGTCTTGATTCGCTTGACGCTGCTG	8.95 log fluorescence intensity
CACTATTTTTACAGTAATGTAGCACGCGTAACTCCTGTCTTGATTCGCTTGACGCTGCTG	8.94 log fluorescence intensity
TACTGACTTCTATATGCGAATGCACATGAATAGACCGTCTTGATTCGCTTGACGCTGCTG	8.96 log fluorescence intensity
CTGGGACTTGACCCAACTCTGCCGCGTGGGTCGTTTGTCTTGATTCGCTTGACGCTGCTG	8.91 log fluorescence intensity
CGGAAGTGTCGTAAACGGCGGATATCCGGTTCTTCTGTCTTGATTCGCTTGACGCTGCTG	12.6 log fluorescence intensity

Sequence	binding signal
ATGGGACTTGACCCAACTCTGCCACGTGGGTCGTTTGTCTTGATTCGCTTGACGCTGCTG	8.96 log fluorescence intensity
TACTGACTTATATATGCGGATGCACATGAATAGACCGTCTTGATTCGCTTGACGCTGCTG	9.12 log fluorescence intensity
CTGGGACTTGATCCAACTCTGCCACGTGGGTCGTTTGTCTTGATTCGCTTGACGCTGCTG	8.95 log fluorescence intensity
GGAAAAAGGCCCTGGGTAACACCGGAAGTGGGCTTAGTCTTGATTCGCTTGACGCTGCTG	11.1 log fluorescence intensity
TCCGGCTACCAGCTCCACCCACTTCAGGCCTTGTCGGTCTTGATTCGCTTGACGCTGCTG	9.01 log fluorescence intensity
AGGAAGTGTCGTAAACGTCGGATATCCGGTTCTTCTGTCTTGATTCGCTTGACGCTGCTG	12.3 log fluorescence intensity
TGTCGGGTAAGGGAATGTAGATCACGTGGATGAAAAGTCTTGATTCGCTTGACGCTGCTG	8.97 log fluorescence intensity
CGGAAGTGTCGTGAACGTCGGATATCCGGTTCTTCTGTCTTGATTCGCTTGACGCTGCTG	11.8 log fluorescence intensity
CGGAACTGTCGTAAACGTCGGATATCCGGTTCTTCTGTCTTGATTCGCTTGACGCTGCTG	12.5 log fluorescence intensity
CACAGTTTTTACAGTAATGTAGCACGCGTAACTCCTGTCTTGATTCGCTTGACGCTGCTG	8.91 log fluorescence intensity
CACAATTTTAACAGTAATGTAGCACGCGTAACTCCTGTCTTGATTCGCTTGACGCTGCTG	8.9 log fluorescence intensity
GCTGCTGCGGTGCATACCCCACAGGATGTGACCCCGGTCTTGATTCGCTTGACGCTGCTG	9.08 log fluorescence intensity
GCTGCTGGGGTGCATACCCCACCGGATGTGACCCCGGTCTTGATTCGCTTGACGCTGCTG	9.94 log fluorescence intensity
GGAAAAAGGCACAGGGTAACACCGGAAGTGGGCTTAGTCTTGATTCGCTTGACGCTGCTG	11 log fluorescence intensity
CGGAAGTGTCGTAAACGTCGGATATCCGGTTCTACTGTCTTGATTCGCTTGACGCTGCTG	12.4 log fluorescence intensity
CGGAAGTGACGTAAACGTCGGATATCCGGTTCTTCTGTCTTGATTCGCTTGACGCTGCTG	12.3 log fluorescence intensity
TAAAGGGAAGACGGTTGTGGTAGTTCCGGGTTTTAAGTCTTGATTCGCTTGACGCTGCTG	11.2 log fluorescence intensity
TAAAGGGAAGACGGTTGTGGTACTTCCGGGTATTAAGTCTTGATTCGCTTGACGCTGCTG	12 log fluorescence intensity
TACTGACTTATATATGCTAATGCACATGAATAGACCGTCTTGATTCGCTTGACGCTGCTG	8.92 log fluorescence intensity
CGGAAGTGTCGTAAACTTCGGATATCCGGTTCTTCTGTCTTGATTCGCTTGACGCTGCTG	12.3 log fluorescence intensity
CGGAAGTGTCGTAAACGTGGGATATCCGGTTCTTCTGTCTTGATTCGCTTGACGCTGCTG	11.4 log fluorescence intensity
TCCGGCTACCAGTTCCACCCACTTCAGGCCTTGTAGGTCTTGATTCGCTTGACGCTGCTG	9.18 log fluorescence intensity
GATTCATTTCTGCCCTTATTCGCACGTGCCATAACAGTCTTGATTCGCTTGACGCTGCTG	8.97 log fluorescence intensity
TGGCGGGTAAGGGAATGTAGATCACGTGAATGAAAAGTCTTGATTCGCTTGACGCTGCTG	8.95 log fluorescence intensity

Sequence	binding signal
CGGAAGTGTCGTAAACGTCGGATATCCGGGTCTTCTGTCTTGATTCGCTTGACGCTGCTG	11.9 log fluorescence intensity
CGGAAGTGTCGTAAACGTCGGTTATCCGGTTCTTCTGTCTTGATTCGCTTGACGCTGCTG	10.1 log fluorescence intensity
CGGAAGTGTCTTAAACGTCGGATATCCGGTTCTTCTGTCTTGATTCGCTTGACGCTGCTG	12.1 log fluorescence intensity
CGGAAGTGGCGTAAACGTCGGATATCCGGTTCTTCTGTCTTGATTCGCTTGACGCTGCTG	12.1 log fluorescence intensity
CTGGGACTTGGCCCAACTCTGCCACGTGGGTCGTTTGTCTTGATTCGCTTGACGCTGCTG	8.95 log fluorescence intensity
CGGAAGTGTCGTAAACGTCGAATATCCGGTTCTTCTGTCTTGATTCGCTTGACGCTGCTG	11.7 log fluorescence intensity
GCTGCTGCGGTGCTTACCCCACCGGATGTGACCCCGGTCTTGATTCGCTTGACGCTGCTG	10.2 log fluorescence intensity
GGAAAAAGGCCCAGGGAAACACCGGAAGTGGGCTTAGTCTTGATTCGCTTGACGCTGCTG	11.4 log fluorescence intensity
CGGAATTGTCGTAAACGTCGGATATCCGGTTCTTCTGTCTTGATTCGCTTGACGCTGCTG	12.8 log fluorescence intensity
CGGAAGTGTCGTAAACGTCTGATATCCGGTTCTTCTGTCTTGATTCGCTTGACGCTGCTG	11.1 log fluorescence intensity
CGGAAGTGTCGTAAACGTCGGATATCCGGTTGTTCTGTCTTGATTCGCTTGACGCTGCTG	12.5 log fluorescence intensity
CGGAAGTGTCGTATACGTCGGATATCCGGTTCTTCTGTCTTGATTCGCTTGACGCTGCTG	12.5 log fluorescence intensity
TACTGACTTATATATGCGAATGCACATGATTAGACCGTCTTGATTCGCTTGACGCTGCTG	9 log fluorescence intensity
CGGAAGTGTCGTAAACGTCCGATATCCGGTTCTTCTGTCTTGATTCGCTTGACGCTGCTG	12.3 log fluorescence intensity
CGGAAGTGTCGTAAACGTAGGATATCCGGTTCTTCTGTCTTGATTCGCTTGACGCTGCTG	11.8 log fluorescence intensity
CGGAAGTGTCGTAAACGTCGGATATCCGGTTCTGCTGTCTTGATTCGCTTGACGCTGCTG	12.5 log fluorescence intensity
CGGAAGTCTCGTAAACGTCGGATATCCGGTTCTTCTGTCTTGATTCGCTTGACGCTGCTG	12 log fluorescence intensity
CTGGGACTTGACCCAACTCTGCCACGTGGGGCGTTTGTCTTGATTCGCTTGACGCTGCTG	8.94 log fluorescence intensity
CGGAAGTGTCGTAAACGTCGGATATCCGGTTCGTCTGTCTTGATTCGCTTGACGCTGCTG	12.4 log fluorescence intensity
TGTCGGGTAAGGGAATGTAGATCACGTGAATGAATAGTCTTGATTCGCTTGACGCTGCTG	8.98 log fluorescence intensity
GTGCATAGGATCCCATCCAACACACGTGTTAAAATGGTCTTGATTCGCTTGACGCTGCTG	9 log fluorescence intensity
GTGTATAGGATCCCATCCAACACACGGGTTAAAATGGTCTTGATTCGCTTGACGCTGCTG	8.95 log fluorescence intensity
TACTGAGTTATATATGCGAATGCACATGAATAGACCGTCTTGATTCGCTTGACGCTGCTG	8.97 log fluorescence intensity
